Nrf2 inh: Nrf2 pathway inhibition | A549 ARE-Fluc reporter, luciferase luminescence, 18-24 h | Potency, µM (doses to about 46 µM), for inactives: top-dose activity change, negative = inhibition, most hits filed as inhibitors | hit rate 2.1% among 360,000; also: potency is read from the fitted curve at half-maximal effect; % is scaled to controls: 0 for no effect and ±100 for the full control effect; nearly all actives have a fitted effect of over 60% in size
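Quantitative HTS in A549 cells stably bearing an antioxidant response element-firefly luciferase construct. Inhibition of Nrf2-driven transcription was scored by luminescence after 18-24 h of compound exposure at 37 °C.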
Nrf2 ARE act: Nrf2 pathway activation; AREc32 ARE-luciferase reporter (MCF7-derived line), luminescence, 24 h; Potency, µM (highest dose often 46.1 µM), for inactives: at the highest dose activation, hits mostly activators; hit rate 0.31% among 410,000; also: potency is read from the fitted curve at half-maximal effect; % of control where 0% means no effect; nearly all actives have a fitted effect of over 65% in size
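ARE activation measured as luciferase luminescence (Steady-Glo, 30 min RT) in AREc32_Fluc cells after 24 hr compound exposure at 37 deg C, 5% CO2; cells seeded overnight at 1000/well in OPTI-MEM, 5% FBS.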
CCT modulator: modulators of cytosolic chaperonin (CCT/TRiC) activity; activity change, % (concentration not given with the values), hits read low; purified chaperonin ATPase assay, HTRF ADP detection, 30 min; hit rate 0.3% among 360,000; in the data active = activity change below about -30%; also: % is scaled to controls: 0 for no effect and ±100 for the full control effect
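Enzyme 40 or 20 nM (batch-dependent) in Tris pH 7.4/KCl/MgCl2/DTT; cpd 76 uM single point; ATP 10 uM; 30 min 37 °C; Transcreener ADP HTRF detection, 30 min RT; ratio 665/615.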
TCR act: activators of T cell receptors. primary human leukocytes, anti-CD3, IL-2 HTRF, 48 h. Potency, µM (highest dose often 9.22 µM), inactives show top-dose activation of IL-2 secretion, most hits filed as activators. 330,000 tested, under 10 active; also: % of control where 0% means no effect
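Primary human leukocytes were stimulated with a-CD3 beads plus compounds for 48 hr without co-stimulation; secreted IL-2 was quantified by HTRF using a-IL-2-K (europium cryptate) and a-IL-2-d2, excited at 320nm with acceptor emission read at 665nm.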
A-T KAP1 phos: potential ataxia-telangiectasia treatment. F2112 A-T fibroblasts, KAP-1 phosphorylation AlphaLISA; neocarzinostatin DNA damage 30 min before lysis. Potency, µM (doses to about 57.5 µM), inactives show at the top dose activation, most hits filed as activators. hit rate 0.19% among 320,000. AID 485349; also: potency is read from the fitted curve at half-maximal effect; % of control where 0% means no effect; nearly all actives have a fitted effect of over 45% in size
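hTERT-immortalized A-T patient fibroblasts (F2112), 500 cells/well in OPTI-MEM, 1% FBS, got compounds for 60 min, then NCS for 30 min at 37C. Lysates were then assayed for phospho-KAP-1 by AlphaLISA (anti-pKAP1 donor, anti-KAP1 acceptor beads), 6 hr at 25C.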
A549 tox: A549 cytotoxicity, counter-screen for Nrf2 inhibitors. AID 504648. hit rate 0.16% among 390,000. A549 ARE-Fluc cells, CellTiter-Fluor viability, 18-24 h. Potency, µM (titrated, usually from 46 µM), without a hit: at the top dose activity change, negative = cytotoxicity, hits mostly inhibitors; also: potency is read from the fitted curve at half-maximal effect; % is scaled to controls: 0 for no effect and ±100 for the full control effect
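Cytotoxicity counterscreen: CellTiter-Fluor fluorescence was measured in A549 ARE_Fluc cells after 18-24 h of compound exposure in a concentration series. The subsequent BugLite luminescent read reports ARE-luciferase activity.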
Starred values were filed as active, the others as inactive; [ ] = another dose, or the depositor's remark. Compounds with a hit are over-represented: about 2.6% of the library has one in this group of screens. Unless noted, calls follow the shape of the dose curve; as a rule, active = well fitted curve in the direction sought with a large enough effect; inconclusive = small, poorly fitted or top-dose-only effect, or another doubt; inactive = no such curve, though single readings can be large; an effect the other way counts as inactive or inconclusive.

How did CCc1nc2ccc(Br)cc2c(=O)n1-c1ccccc1C(F)(F)F do in these assays?
Nrf2 inh: 4%; Nrf2 ARE act: 0%; CCT modulator: -1; TCR act: 3%; A549 tox: -5%

How did Cc1ccccc1NC(=NCCCN1CC1)Nc1ccccc1C do in these assays?
Nrf2 inh: -19%; Nrf2 ARE act: 0%; CCT modulator: -2; TCR act: 0%; A549 tox: 13µM*

How did CCOc1ccc(/C=C/C(=O)C(C(N)=O)=C2SCCS2)cc1 do in these assays?
Nrf2 inh: 8%; Nrf2 ARE act: inconclusive; CCT modulator: 1; TCR act: 27%[46.1 µM]; A-T KAP1 phos: 1%; A549 tox: -18%

What do the screens show for `CCc1nn(CC(=O)N2CCN(Cc3ccc4c(c3)OCO4)CC2)c(=O)c2cc3occc3n12`?
Nrf2 inh: inconclusive; Nrf2 ARE act: 3%; CCT modulator: -3; TCR act: -5%[46.1 µM]; A-T KAP1 phos: -1%; A549 tox: -11%

What do the screens show for `CC(=O)Nc1ccc(S(=O)(=O)N2CCSC2c2ccc(C)cc2)cc1` (centres undefined)?
Nrf2 inh: inconclusive; Nrf2 ARE act: 0%; CCT modulator: -1; TCR act: -3%; A-T KAP1 phos: 11%; A549 tox: -20%

What do the screens show for `Cc1cc(C(=O)Nc2ccc(CC(=O)O)cc2)c(C)o1`?
Nrf2 inh: 5.2µM*; Nrf2 ARE act: -3%; CCT modulator: 0; TCR act: -3%; A-T KAP1 phos: 8%; A549 tox: 4%

How did C/C1=C\[C@@H](C)C/C=C/[C@H]2[C@@H]3O[C@]3(C)[C@@H](C)[C@H]3[C@H](Cc4c[nH]c5ccccc45)NC(=O)[C@]32C(=O)/C=C/C(=O)[C@@H]1O do in these assays?
Nrf2 inh: inconclusive; Nrf2 ARE act: -3%; CCT modulator: 2; TCR act: 6%; A-T KAP1 phos: 40µM*; A549 tox: inconclusive

What do the screens show for `CCOC(=O)C(O)(c1ccc(NC(=S)NC(=O)c2ccc(Cl)cc2Cl)c(C)c1)C(F)(F)F` (centres undefined)?
Nrf2 inh: 15µM*; Nrf2 ARE act: -1%; CCT modulator: 1; TCR act: 0%[46.1 µM]; A-T KAP1 phos: -1%; A549 tox: inconclusive

How did CCc1ccc(CNn2cnnc2SCC(=O)NC(C)(C)C)cc1 do in these assays?
Nrf2 inh: inconclusive; Nrf2 ARE act: 1%; CCT modulator: 1; TCR act: 0%[46.1 µM]; A-T KAP1 phos: -5%; A549 tox: -22%

What do the screens show for `CCN(CC)S(=O)(=O)c1ccc2c(c1)c(=O)c(C(=O)NCc1ccccc1OC)cn2C`?
Nrf2 inh: inconclusive; Nrf2 ARE act: 0%; A549 tox: 14%

Results for Cc1ccc(CNCc2c(C(=O)O)n(Cc3ccccc3C)c3cc(C)ccc23)cc1 ?
Nrf2 inh: inconclusive; Nrf2 ARE act: 1%; A549 tox: 0%

What do the screens show for `Cc1cccc(N2CCN(C(=O)CCNS(=O)(=O)c3ccc4c(c3)oc(=O)n4C)CC2)c1C`?
Nrf2 inh: 21µM*; Nrf2 ARE act: 2%; CCT modulator: 1; TCR act: -4%; A-T KAP1 phos: 8%; A549 tox: 2%

How did COc1ccc([N+](=O)[O-])cc1CSc1ccccn1 do in these assays?
Nrf2 inh: 26%; Nrf2 ARE act: 11µM*; CCT modulator: -1; TCR act: 5%; A-T KAP1 phos: 1%; A549 tox: 8%

What do the screens show for `COC(=O)C1=C(c2ccc(F)cc2OCc2ccccc2)C[C@@H]2CC[C@H]1N2C(=O)NCCOc1ccc(OC)cc1`?
Nrf2 inh: 23µM*; Nrf2 ARE act: -2%; CCT modulator: 0; TCR act: -1%; A-T KAP1 phos: 6%; A549 tox: -12%

What do the screens show for `Cc1ccccc1-n1nc(C)c2c1NC(=O)CSC2c1ccccc1C(F)(F)F` (centres undefined)?
Nrf2 inh: 15%; Nrf2 ARE act: 7%; A549 tox: 7%

What do the screens show for `S=C(S)N1CCCC1`?
Nrf2 inh: 5.8µM*; Nrf2 ARE act: 0%; CCT modulator: -1; TCR act: 0%; A-T KAP1 phos: 2%; A549 tox: -7%

Results for COc1ccc2c(c1)CCc1c(C(=O)Nc3c(C)nn(Cc4ccccc4C)c3C)noc1-2 ?
Nrf2 inh: 18µM*; Nrf2 ARE act: 4%; A549 tox: -6%

Results for CCOc1ccc(-c2cc(C(=O)N3CCN(S(=O)(=O)c4cc(Cl)ccc4OC)CC3)[nH]n2)cc1 ?
Nrf2 inh: inconclusive; Nrf2 ARE act: 0%; A549 tox: -15%

Results for C=C(C)CSc1nnc([C@@H](N)Cc2c[nH]c3ccccc23)o1 ?
Nrf2 inh: inconclusive; Nrf2 ARE act: 3%; CCT modulator: 2; TCR act: 2%; A-T KAP1 phos: -1%; A549 tox: 1%

What do the screens show for `COc1ccc(CCNC(=O)c2ccc3c(c2)N=C(C)c2cc(C)ccc2S3)cc1OC`?
Nrf2 inh: 15µM*; Nrf2 ARE act: -1%; A549 tox: -11%

What do the screens show for `C=CC[C@@H](CC(=O)N(CCO)Cc1ccccc1)C(=O)NC[C@@H](OC(=O)[C@@H](CC=C)CC(=O)OC(C)(C)C)c1ccccc1`?
Nrf2 inh: inconclusive; Nrf2 ARE act: -1%; CCT modulator: -2; TCR act: -6%; A-T KAP1 phos: 9%; A549 tox: -27%

What do the screens show for `C1=C(c2c[nH]c3ccccc23)CCN(Cc2ccccc2)C1`?
Nrf2 inh: 6.5µM*; Nrf2 ARE act: 7%; CCT modulator: -1; TCR act: 2%; A-T KAP1 phos: 3%; A549 tox: -6%

Results for COC(=O)C1=C(c2ccc(F)cc2OCc2ccccc2)C[C@@H]2CC[C@H]1N2C(=O)NCCc1ccc(F)cc1 ?
Nrf2 inh: 18µM*; Nrf2 ARE act: -2%; CCT modulator: -1; TCR act: 2%; A-T KAP1 phos: -12%; A549 tox: inconclusive

What do the screens show for `CC(O)C1C=CC=CC(=O)OC2CC3OC4C5OC5(C)CCC4(COC(=O)C4OC4(C)C(O)CO1)C2(C)C31CO1` (centres undefined)?
Nrf2 inh: 0.23µM*; Nrf2 ARE act: -1%; CCT modulator: -1; TCR act: -10%

What do the screens show for `Cc1cc(OCC(=O)N2CCN(CCc3ccccn3)CC2)cc(C)c1Cl`?
Nrf2 inh: 12%; Nrf2 ARE act: 4%; A549 tox: 3%
